The campaign covered roughly 400,000 compounds. About 13,000 (3.2%) were called active. Where a call stands in place of a potency, no number is given. Another 18% or so got no clear call; they are omitted. Calls come from the whole dose curve; as a rule, active = well fitted cell-killing curve with a large enough effect; inconclusive = small, poorly fitted or top-dose-only effect, or effect the other way; inactive = flat fitted curve, though single readings scatter. For the sample, actives were picked, then their nearest neighbours and some compounds at random.
assay: qHTS assay for MDR1-selective chemotherapeutics: Primary screen using the drug-selected MDR subline cells KB-V1; conditions: KB-V1 MDR cells viability, CellTiter-Glo, 72 h; series mostly up to 46.1 µM; note: nearly all actives have a fitted effect of over 60% in size
Outline: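 Cytotoxicity via CellTiter-Glo luminescence after 72 h compound exposure at 37 degrees C. Cells: drug-selected KB-V1 line, DMEM phenol-red free plus 10% FBS. Compounds tested at multiple concentrations; normalized data fitted to concentration-effect curves.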
Potency is the fitted concentration of half-maximal effect.

Row | Structure (SMILES) | Potency
1 | CCCCN1C(=O)C(CC(=O)NC(c2ccccc2)c2ccccc2)CC(C(=O)N2CCOCC2)=C1C (stereo not given) | inactive
2 | O=C(NCc1ccco1)c1ccc(Cn2c(=O)c3sccc3n(Cc3ccc(F)cc3)c2=O)cc1 | inactive
3 | COc1ccc(/C=C(/CC(=O)Nc2ccc(C)cc2)c2nc3ccccc3s2)cc1 | inactive
4 | COc1ccc(C(=O)NC2CC2)cc1OC1CCN(C/C=C/c2ccccc2)CC1 | 16.4 µM (active)
5 | CCCC(C(=O)n1nc(C)cc1C)C(NS(=O)(=O)c1ccc(C)cc1)c1ccccc1 (stereo not given) | 23.1 µM (active)
6 | CC(C)Oc1ccc(CCc2n[nH]c(=S)n2Cc2ccccc2)cc1 | 16.4 µM (active)
7 | O=C(OC1CC2CC1[C@H]1CCCCN1C2=O)N1CCOCC1 (stereo not given in full) | inactive
8 | Clc1ccc2nc(-c3ccccc3)nc(C(Cl)Cl)c2c1 | 3.66 µM (active)
9 | CC(=O)c1ccc(NC(=O)c2sc3nc4n(c(=O)c3c2C)CCCCC4)cc1 | 18.4 µM (active)
10 | CCC1=NN(C(=O)Cc2ccc([N+](=O)[O-])cc2)C(O)(c2ccc(Br)cc2)C1 (stereo not given) | 13 µM (active)
11 | COc1ccccc1N1CCN(C(=O)c2cn(-c3ccccc3)nc2-c2cccnc2)CC1 | inactive
12 | CN1OC[C@@H]2CN(S(=O)(=O)c3cccc(C(F)(F)F)c3)[C@H](c3ccc(-c4cc5ccccc5o4)cc3)C[C@@H]21 | inactive
13 | CCn1nccc1C(=O)Nc1ccc(Cl)c(Cl)c1 | inactive
14 | CC(C)(C)OC(=O)NNc1c2ccccc2nc2ccccc12 | 9.2 µM (active)
15 | CC(=O)c1cccc(NC(=O)[C@@H](NC(N)=O)C(C)C)c1 | inactive
16 | CC(=O)NCCNC(=O)c1cc(-c2cccc3ccccc23)nc2ccccc12 | inactive
17 | CS(=O)(=O)N1CCCCC1c1cc(C(=O)NCc2ccccc2)no1 (stereo not given) | inactive
18 | COCc1cccc(-c2csc(C(O)c3ccc(F)cc3)n2)c1 (stereo not given) | inactive
19 | CCOC(=O)c1cc(-c2ccccc2)n(-c2cccc(C(=O)Nc3cc(OC)cc(OC)c3)c2)c1C | inactive
20 | CCOC(=O)CSc1nnc(CNc2ccc(F)cc2)o1 | inactive
21 | COc1ccc(-n2nnnc2SCC(=O)c2ccc(OC)c(OC)c2)cc1 | 18.4 µM (active)
22 | CC1(C(=O)NCc2ccccc2)CSCC(=O)N1CCCn1ccnc1 (stereo not given) | inactive
23 | CC1CCN(c2nc3ccc(C(=O)N4CCN(c5ccccc5)CC4)cc3s2)CC1 | inactive
24 | COc1cccc(C(=O)NC(=O)Nc2ccc(-c3cc(C(F)(F)F)nn3-c3ccccc3)cc2)c1 | inactive

Row | Structure (SMILES) | Potency
25 | CCOC(=O)c1ccc(-c2ccc(C(=O)Nc3cccnc3)o2)cc1 | inactive
26 | CCC(=O)N1CCC(C)(C(=O)Nc2cc(OC)c(OC)c(OC)c2)C1 (stereo not given) | inactive
27 | COc1ccc(C=C2CCC3C(CCCC34OCCO4)C2=O)cc1 (stereo not given) | inactive
28 | Brc1ccc2ncnc(NCc3cccnc3)c2c1 | inactive
29 | CCN(CC)C(=O)C1=C(C)N(Cc2ccc(F)cc2)C(=O)C(CC(=O)NC2CCCC2)C1 (stereo not given) | inactive
30 | O=C(CN1CCSc2ccccc21)N1CCN(c2ccccc2)CC1 | inactive
31 | CC1CN(C(=O)c2cccc(NS(=O)(=O)c3ccc(Br)cc3)c2)CC(C)O1 (stereo not given) | inactive
32 | CCn1c(SCC(=O)Nc2ccccc2F)nc2c(c1=O)SC(C)C2 (stereo not given) | inactive
33 | CC1(C(=O)NS(=O)(=O)c2ccc(C#N)cc2)CCN1C(=O)c1ccc(C2CCCCC2)cc1 (stereo not given) | inactive
34 | Cc1ccn(CC(=O)NC2CCCN(Cc3ccccc3F)C2)n1 (stereo not given) | inactive
35 | Oc1[nH]c2ccccc2c1N=Nc1c(F)c(F)c(F)c(F)c1F | inactive
36 | CCN(CC)C(=O)CSc1nnc(CNc2ccc(F)cc2)n1Cc1ccco1 | inactive
37 | COc1ccc(/C(N)=N/OC(=O)Cc2ccccc2)cc1 | inactive
38 | CCOC(=O)c1c(NC(=O)Cn2nc(C(F)(F)F)cc2C)sc2c1CCC2 | 20.6 µM (active)
39 | COc1ccc(/C=C/c2ccnc3ccccc23)cc1OC | inactive
40 | O=c1c2ccccc2nc2n1C(CSc1ccc(F)cc1)CN2 (stereo not given) | inactive
41 | CCc1ccc(NC(=O)c2nn(-c3ccc(C)cc3)c(=O)n(C)c2=O)cc1 | inactive
42 | CCCCNC(=O)c1ccccc1NC(=O)C1=C(C)OCCS1 | inactive
43 | Cc1ccc2nc(COc3cccc(NC(=O)c4cccc(Cl)c4)c3)cc(=O)n2c1 | inactive
44 | Cc1c(NC(=S)NCc2ccc(F)cc2)cccc1[N+](=O)[O-] | inactive
45 | Cc1ccc2nc(NCCCNC(=O)c3cnccn3)c(C#N)cc2c1 | inactive
46 | COc1ccc(-c2ccc(Nc3ccc(S(=O)(=O)N4CCCC4)cc3)nn2)cc1OC | 13 µM (active)
47 | CCN(CC(=O)Nc1ccc(NC(C)=O)cc1)C(=O)C1CC(=O)N(c2ccc3c(c2)OCCO3)C1 (stereo not given) | inactive
48 | CC1(C(=O)Nc2ccccc2Br)CCN1C(=O)CC1CC1 (stereo not given) | inactive

Row | Structure (SMILES) | Potency
49 | COC(=O)[C@@]1(Cc2ccc(F)cc2)[C@H]2c3cc(C(=O)N4CCCC4)n(C[C@H](O)CO)c3C[C@H]2CN1C(=O)c1ccccc1 | inactive
50 | Cc1ccc(CNC(=O)CSc2c3c(nc4cc(Cl)ccc24)CCCC3)cc1 | inactive
51 | CC1=C(C(=O)N2CCOCC2)CC(CC(=O)NCc2cccc3ccccc23)C(=O)N1CCC1=CCCCC1 (stereo not given) | inactive
52 | CCC1CCCCN1CCNS(=O)(=O)c1ccc2c(c1)CCN2C(C)=O (stereo not given) | inactive
53 | O=C(c1cc(=O)c2ccccc2o1)N1CCN(c2ccccc2)CC1 | inactive
54 | CCC1(C)CC(=O)c2c(ccc3oc(C(=O)Nc4ccc(C(C)=O)cc4)c(C)c23)O1 (stereo not given) | inactive
55 | COc1ccc(C)c(Cn2c(-c3nonc3N)nc3ccccc32)c1 | 2.31 µM (active)
56 | COc1ccc(S(=O)(=O)Nc2ccc3oc(C)c(C(C)=O)c3c2)cc1 | 2.59 µM (active)
57 | COc1ccc(CNC(=O)CCCn2nc(C)c([N+](=O)[O-])c2C)cc1 | 25.9 µM (active)
58 | O=C(/C=C/[C@H]1O[C@@H](n2ccc(=O)[nH]c2=O)[C@H](O)[C@@H]1O)NCc1ccccn1 | inactive
59 | O=C(COC(=O)/C=C/c1ccc(Cl)cc1)NC1CCS(=O)(=O)C1 (stereo not given) | inactive
60 | O=[N+]([O-])c1ccc(S(=O)(=O)N2CCN(c3nc(-c4ccccc4)nc4ccccc34)CC2)cc1 | inactive
61 | CCCCn1c(SCC(=O)NCCc2ccc(OC)c(OC)c2)nc2c1c(=O)n(C)c(=O)n2C | inactive
62 | CC(=O)Nc1ccc(CNc2nc(NCCN(C)C)nc3cc(-c4ccccc4)sc23)cc1 | inactive
63 | COc1cccc(CNS(=O)(=O)c2ccc3c(c2)CC(C)N3C(=O)C2CCC2)c1 (stereo not given) | inactive
64 | COc1ccc2c(c1)C(SCC(=O)NCc1ccccc1)CC(C)(C)O2 (stereo not given) | inactive
65 | COc1ccc(CC(N)c2csc(NC(=O)NC(c3ccccc3)c3ccccc3)n2)cc1 (stereo not given) | inactive
66 | C=C1C=C(C(F)F)n2ncc(C(=O)NCCc3ccccc3OC)c2N1 | inactive
67 | O=C(c1cnn(-c2ccc(Cl)cc2)c1)c1ccccc1O | inactive
68 | COC(=O)Cc1ccc(OC2(C)CCN(Cc3ccc4c(c3)OCCO4)C2)cc1 (stereo not given) | inactive
69 | COc1ccc(CNC(=O)C2CCN(C(=O)c3ccccc3)CC2)cc1 | inactive
70 | Cc1noc(C)c1C(=O)Nc1ccccn1 | inactive
71 | CCS(=O)(=O)c1ccc2oc(SCC(=O)N3c4ccccc4CC3C)nc2c1 (stereo not given) | 5.17 µM (active)
72 | CCn1c(C)c(C)c2cc(C(=O)N3CCN(c4cccc(C)c4C)CC3)ccc21 | inactive

Row | Structure (SMILES) | Potency
73 | CC(=O)c1cccc(-c2cnc3c(NC=O)cc(-c4cccc(C(=O)N(C)C)c4)cn23)c1 | inactive
74 | CCOc1ccc(S(=O)(=O)c2cn(Cc3ccc(OC)cc3)c3ccc(F)cc3c2=O)cc1 | inactive
75 | Cc1ccc(CSc2ccc(S(=O)(=O)N3CCCCC3)cn2)cc1 | inactive
76 | COc1ccc(CC(=O)Nc2ccc(-c3nc4ccccc4s3)c(C)c2)cc1 | inactive
77 | Brc1ccc(-c2noc(-c3ccccc3)n2)o1 | inactive
78 | CC(C)NC(=O)N1Cc2cc(C(=O)NCC(F)(F)F)nc(-c3cccc(-c4cc5ccccc5o4)c3)c2[C@@H]1CCO | inactive
79 | COc1ccc(OC)c(Cc2cnc3nc(N)nc(N)c3c2C)c1 | 10.3 µM (active)
80 | Cc1onc(-c2ccccc2)c1C(=O)NNC(=S)NC(=O)c1ccc(F)cc1 | inactive
81 | COc1cccc(C(NC(C)=O)c2nc(-c3ccccc3OC)cs2)c1 (stereo not given) | inactive
82 | CCc1ccc(NC(=O)CN2CCSc3ccc(S(=O)(=O)N4CCCC4)cc32)cc1 | 7.31 µM (active)
83 | O=S(=O)(Nc1ccc2nc(-c3cccc(Cl)c3)oc2c1)c1ccccc1 | inactive
84 | COc1cc(OC)c(/C=C/c2ccnc3ccccc23)c(OC)c1 | inactive
85 | CCCCN(C=O)c1c(CC)nc2c(OCCC3CCCCC3)cccn12 | inactive
86 | COC(=O)c1ccccc1N=NNc1ccc([N+](=O)[O-])cc1 | inactive
87 | Clc1ccc(-n2nnnc2CN2CCCCC2)cc1Cl | 13 µM (active)
88 | CC(C)(C(=O)N1CCC1(C)C(=O)NS(=O)(=O)c1ccc(Br)cc1)c1ccccc1 (stereo not given) | inactive
89 | Cc1ccc2nc(-c3ccco3)c(Cc3cccc(Cl)c3)n2c1 | inactive
90 | CC[C@]1(O)CC2CN(CCc3c([nH]c4ccccc34)[C@@](C(=O)OC)(c3cc4c(cc3OC)N(C=O)[C@H]3[C@@](O)(C(=O)OC)[C@H](OC(C)=O)[C@]5(CC)C=CCN6CC[C@]43[C@@H]65)C2)C1 (stereo not given in full) | 20.6 µM (active)
91 | Cc1ccc(NC(=O)[C@H](Cc2ccccc2)NC(=O)CC[C@H]2O[C@@H](n3ccc(=O)[nH]c3=O)[C@H](O)[C@@H]2O)cc1C | inactive
92 | COC(=O)c1cc(NC(=O)c2cc(C(C)(C)C)nn2Cc2cccc(C)c2)ccc1N1CCOCC1 | 8.2 µM (active)
93 | O=C(Nc1ccc(-c2nc3ccccc3[nH]2)cc1)c1ccncc1 | inactive
94 | Cc1ccc(S(=O)(=O)n2nc(C)c(S(=O)(=O)N3CCCCCC3)c2C)cc1 | inactive
95 | O=C(CS(=O)(=O)c1cccc2nsnc12)N1CCN(c2cccc(Cl)c2)CC1 | inactive

Source: PubChem BioAssay AID1347076 (National Center for Advancing Translational Sciences (NCATS), 2019)
